Experimental data as given in PubChem BioAssay (EPA / NIEHS).
Values joined by “and” are separate entries in the source; they are usually repeats but may differ in a detail not shown here. Equal entries are not always repeated. Where a structure was tested more than once in an assay, its records may differ in their call. Active and inactive are the calls of the source. Rule for the calls: active = hit-call score of the fitted dose curve at least 0.9, where 1 is the maximum; inactive = score below 0.9.

What was measured:
[1] = ATG_CMV_CIS: Attagene CIS-FACTORIAL HepG2 Assay for human CMV (Internal Marker) (AID 2282928); conditions: HepG2 CMV promoter reporter, transcription factor profiling; actives raise or lower the signal;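 note: endpoint acts as a background internal control marker rather than a target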
Procedure, shortened: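 Reporter transcripts from transfected HepG2 cells are isolated after 24 h of chemical dosing, reverse-transcribed and amplified. Fragments labeled with 6-FAM are cut with HpaI and quantified by capillary electrophoresis; DMSO defines baseline.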

[2] = ATG_DR4_LXR_CIS: Attagene CIS-FACTORIAL HepG2 Assay for human Liver X Receptor (LXR), DR4 submotif (AID 2282929); conditions: HepG2 Attagene DR4 cis-reporter, mRNA transcription; AC50: actives raise or lower the signal unless noted; outcome: actives raise or lower the signal unless noted
Procedure, shortened: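 Readout: reporter transcript fluorescence after RT-PCR and capillary electrophoresis, fitted bidirectionally against DMSO controls. Human HepG2 liver cells carried transiently transfected multiplexed reporter constructs; endogenous transcription factor activity measured 24 h post-dosing.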

[3] = target: Aryl hydrocarbon receptor (Homo sapiens) (UniProt P35869); assay: ATG_Ahr_CIS: Attagene CIS-FACTORIAL HepG2 Assay for human Aryl Hydrocarbon Receptor (Ahr) (AID 2282930); conditions: HepG2 AhR cis-factorial reporter transcription; actives raise or lower the signal
Aryl hydrocarbon receptor (Homo sapiens), sequence (P35869 whole entry, looked up): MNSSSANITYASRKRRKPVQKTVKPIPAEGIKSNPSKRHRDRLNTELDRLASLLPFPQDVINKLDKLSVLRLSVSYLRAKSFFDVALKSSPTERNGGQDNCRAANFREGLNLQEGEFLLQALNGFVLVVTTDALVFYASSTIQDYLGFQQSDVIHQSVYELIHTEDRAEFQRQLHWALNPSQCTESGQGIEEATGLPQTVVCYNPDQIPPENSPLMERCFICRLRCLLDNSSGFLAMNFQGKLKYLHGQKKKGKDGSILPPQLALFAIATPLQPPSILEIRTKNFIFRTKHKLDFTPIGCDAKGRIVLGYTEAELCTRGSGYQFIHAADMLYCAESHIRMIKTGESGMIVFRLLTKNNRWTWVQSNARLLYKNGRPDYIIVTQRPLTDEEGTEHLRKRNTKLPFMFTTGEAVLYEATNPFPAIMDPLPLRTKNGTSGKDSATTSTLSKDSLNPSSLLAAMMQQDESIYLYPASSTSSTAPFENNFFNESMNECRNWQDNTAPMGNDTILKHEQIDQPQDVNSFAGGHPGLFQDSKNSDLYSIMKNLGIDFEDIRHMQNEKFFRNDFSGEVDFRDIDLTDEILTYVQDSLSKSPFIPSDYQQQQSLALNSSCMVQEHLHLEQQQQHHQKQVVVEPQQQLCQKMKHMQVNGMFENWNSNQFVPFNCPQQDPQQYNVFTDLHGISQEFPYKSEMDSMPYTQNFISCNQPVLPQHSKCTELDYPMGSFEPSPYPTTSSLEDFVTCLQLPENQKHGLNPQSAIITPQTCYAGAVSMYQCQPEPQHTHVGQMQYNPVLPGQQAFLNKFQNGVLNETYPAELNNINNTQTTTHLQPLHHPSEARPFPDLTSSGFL
Procedure, shortened: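 HepG2, transient MRTU (cis) transfection, 24 h exposure. RNA → cDNA → PCR → 6-FAM primer extension → HpaI 2 h 37 C → CE. Fit: bidirectional, DMSO baseline.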

[4] = ATG_AP_1_CIS: Attagene CIS-FACTORIAL HepG2 Assay for human Activator Protein 1 (AP-1) (AID 2282931); conditions: HepG2 Attagene cis-factorial AP-1 reporter mRNA; actives raise or lower the signal
Procedure, shortened: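 Reporter transcripts were measured 24 h after dosing by RT-PCR and capillary electrophoresis of fluorescent fragments. Cells: HepG2 carrying transfected cis-regulated reporter constructs reading endogenous factor activity. Gain or loss fitted against DMSO.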

[5] = ATG_AP_2_CIS: Attagene CIS-FACTORIAL HepG2 Assay for human Activator Protein 2 (AP-2) (AID 2282932); conditions: HepG2 AP-2 cis-reporter, Attagene transcription factor profiling; AC50: actives raise or lower the signal unless noted; outcome: actives raise or lower the signal unless noted
Procedure, shortened: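 Endogenous transcription factor activity is reported through transfected multiplex reporter constructs in HepG2, after 24 h of compound exposure. Transcripts were quantified by RT-PCR and capillary electrophoresis of fluorescent fragments. Bidirectional fit against DMSO.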

[6] = ATG_BRE_CIS: Attagene CIS-FACTORIAL HepG2 Assay for human Bone Morphogenetic Protein (BMP) Response Element (BRE) (AID 2282933); conditions: HepG2 BMP response element reporter, Attagene transcription factor profiling; actives raise or lower the signal
Procedure, shortened: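 Endogenous transcription factor activity at a BMP response element was monitored in transfected HepG2 cells 24 h after dosing. Fluorescent RT-PCR products were resolved by capillary electrophoresis, and activity was fitted in both directions versus DMSO.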

[7] = target: Transcription factor E2F1 (Homo sapiens) (UniProt Q01094); assay: ATG_E2F_CIS: Attagene CIS-FACTORIAL HepG2 Assay for human E2F Transcription Factor 1 (AID 2282935); conditions: HepG2 Attagene cis-reporter, E2F reporter RNA transcripts; actives raise or lower the signal
Transcription factor E2F1 (Homo sapiens), sequence (Q01094 whole entry, looked up): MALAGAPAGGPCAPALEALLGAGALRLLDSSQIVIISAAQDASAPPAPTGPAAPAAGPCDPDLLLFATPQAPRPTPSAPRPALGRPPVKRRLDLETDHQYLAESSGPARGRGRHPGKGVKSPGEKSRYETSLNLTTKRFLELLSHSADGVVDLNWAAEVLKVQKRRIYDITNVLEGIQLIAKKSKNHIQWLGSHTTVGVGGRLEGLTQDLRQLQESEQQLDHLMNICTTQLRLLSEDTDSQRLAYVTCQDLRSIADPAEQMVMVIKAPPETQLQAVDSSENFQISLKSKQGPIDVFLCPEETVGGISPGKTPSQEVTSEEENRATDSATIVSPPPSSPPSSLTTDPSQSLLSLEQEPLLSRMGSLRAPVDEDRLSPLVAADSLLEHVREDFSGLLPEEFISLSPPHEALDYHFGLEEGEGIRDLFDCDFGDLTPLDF
Procedure, shortened: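 Gain or loss of reporter transcript, fitted against DMSO, reflects E2F1-driven transcription. Transiently transfected HepG2 dosed 24 h before RNA isolation. Quantified by fluorescent RT-PCR products separated by capillary electrophoresis.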

[8] = ATG_E_Box_CIS: Attagene CIS-FACTORIAL HepG2 Assay for human Enhancer Box (E-box) (AID 2282936); conditions: HepG2 E-box cis-reporter transcription, actives raise or lower the signal
Procedure, shortened: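 E-box-driven reporter transcripts measured in transiently transfected HepG2 after 24 h exposure: RNA reverse-transcribed, PCR-amplified, fluorescently labelled, digested and resolved by capillary electrophoresis. Gain or loss relative to DMSO.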

[9] = ATG_M_61_CIS: Attagene CIS-FACTORIAL HepG2 Assay for M61 Transcription Factor (Internal Marker) (AID 2282937); conditions: HepG2 Attagene CIS-FACTORIAL M61 internal marker reporter; actives raise or lower the signal
Procedure, shortened: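 Readout: fluorescent reporter mRNA fragments resolved by capillary electrophoresis after RT-PCR. Transiently transfected human HepG2 cells carried MRTU constructs reporting endogenous TF activity; 24 h chemical exposure; gain or loss of signal fitted relative to DMSO.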

[10] = ATG_EGR_CIS: Attagene CIS-FACTORIAL HepG2 Assay for human Early Growth Response 1 (EGR1) (AID 2282938); conditions: HepG2 Attagene CIS-FACTORIAL EGR reporter mRNA; actives raise or lower the signal
Procedure, shortened: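 Read-out: fluorescent reporter-mRNA fragments resolved by capillary electrophoresis after RT-PCR, 24 h post-dose in transiently transfected HepG2. Endogenous transcription-factor activity reported via cis-element-regulated reporter units; gain or loss fitted relative to DMSO.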

[11] = ATG_M_19_CIS: Attagene CIS-FACTORIAL HepG2 Assay for M19 Transcription Factor (Internal Marker) (AID 2282939); conditions: HepG2 Attagene CIS-FACTORIAL M19 internal marker reporter; actives raise or lower the signal
Procedure, shortened: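 Background-control endpoint from a multiplexed HepG2 reporter panel. Cells carrying cis-regulated reporter constructs are treated 24 h, then reporter transcripts are amplified, fluorescently labelled and sized by capillary electrophoresis. DMSO defines baseline.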

[12] = ATG_ERE_CIS: Attagene CIS-FACTORIAL HepG2 Assay for Estrogen Response Element (ERE) (AID 2282940); conditions: HepG2 ERE cis-reporter, Attagene RNA transcript; actives raise or lower the signal
Procedure, shortened: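 Cells used were human hepatoma HepG2, transfected with multiple reporter transcription units under cis-regulatory promoters. Reporter mRNA, read 24 h post-dosing via fluorescent RT-PCR products on capillary electrophoresis, was fitted bidirectionally relative to DMSO.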

[13] = ATG_Ets_CIS: Attagene CIS-FACTORIAL HepG2 Assay for human Erythroblast Transformation Specific (ETS) (AID 2282941); conditions: HepG2 ETS cis-reporter transcription; AC50: actives raise or lower the signal unless noted; outcome: actives raise or lower the signal unless noted
Procedure, shortened: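 Bidirectional fit versus DMSO of reporter mRNA signal, detected by RT-PCR and capillary electrophoresis in HepG2 cells transiently transfected with cis-element reporters and dosed 24 h.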

[14] = target: Hepatocyte nuclear factor 3-beta (Homo sapiens) (UniProt Q9Y261); assay: ATG_FoxA2_CIS: Attagene CIS-FACTORIAL HepG2 Assay for human Forkhead box A2 (FOXA2) (AID 2282942); conditions: HepG2 cis-reporter transcription factor activity, 24 h; actives raise or lower the signal
Hepatocyte nuclear factor 3-beta (Homo sapiens), sequence (Q9Y261 whole entry, looked up): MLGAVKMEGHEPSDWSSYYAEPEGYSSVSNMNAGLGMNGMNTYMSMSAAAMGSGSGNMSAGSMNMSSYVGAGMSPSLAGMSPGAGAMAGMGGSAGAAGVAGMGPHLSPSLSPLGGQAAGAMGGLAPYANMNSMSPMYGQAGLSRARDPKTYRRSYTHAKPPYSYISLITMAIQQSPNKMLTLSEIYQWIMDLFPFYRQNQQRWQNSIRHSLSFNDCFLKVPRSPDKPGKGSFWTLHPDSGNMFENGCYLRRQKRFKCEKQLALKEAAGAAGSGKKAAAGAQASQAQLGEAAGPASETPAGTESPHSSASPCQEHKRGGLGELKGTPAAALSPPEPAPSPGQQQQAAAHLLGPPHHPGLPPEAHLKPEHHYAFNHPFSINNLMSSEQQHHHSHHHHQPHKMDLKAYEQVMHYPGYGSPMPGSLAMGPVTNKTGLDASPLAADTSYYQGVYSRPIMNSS
Procedure, shortened: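 Readout: fluorescent reporter transcripts resolved by capillary electrophoresis after RT-PCR. Transiently transfected HepG2, 24 h compound exposure, endogenous TF activity at cis promoter elements. Gain or loss of signal fitted relative to DMSO.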

[15] = ATG_FoxO_CIS: Attagene CIS-FACTORIAL HepG2 Assay for human Forkhead box O (FoxO) (AID 2282943); conditions: HepG2 Attagene cis-reporter, FoxO element, mRNA; actives raise or lower the signal
Procedure, shortened: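 Human hepatoma HepG2 cells carry transiently introduced reporter transcription units controlled by cis promoter elements. Chemical treatment lasted 24 h, and mRNA signal was compared with DMSO.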

[16] = target: Bile acid receptor (Homo sapiens) (UniProt Q96RI1); assay: ATG_IR1_CIS: Attagene CIS-FACTORIAL HepG2 Assay for human Nuclear Receptor Subfamily 1 Group H Member 4 (NR1H4), IR1 submotif (AID 2282946); conditions: IR1 reporter transcription, actives raise or lower the signal
Bile acid receptor (Homo sapiens), sequence (Q96RI1 whole entry, looked up): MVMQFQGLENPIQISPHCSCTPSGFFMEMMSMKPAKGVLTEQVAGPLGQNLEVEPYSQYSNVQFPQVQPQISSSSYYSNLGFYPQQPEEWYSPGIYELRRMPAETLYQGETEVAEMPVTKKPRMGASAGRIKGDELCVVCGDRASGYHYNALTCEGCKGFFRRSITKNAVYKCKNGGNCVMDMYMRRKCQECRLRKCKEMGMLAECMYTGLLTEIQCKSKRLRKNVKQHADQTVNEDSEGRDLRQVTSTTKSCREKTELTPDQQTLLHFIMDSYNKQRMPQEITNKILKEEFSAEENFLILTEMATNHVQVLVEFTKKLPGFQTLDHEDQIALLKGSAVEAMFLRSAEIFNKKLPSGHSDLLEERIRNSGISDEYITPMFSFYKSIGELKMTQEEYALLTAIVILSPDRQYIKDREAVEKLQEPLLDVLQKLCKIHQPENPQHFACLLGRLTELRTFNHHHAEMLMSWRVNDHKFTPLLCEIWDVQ
Procedure, shortened: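 HepG2 cells transiently transfected with multiplexed cis-element reporter units read endogenous transcription factor activity. After 24 h compound exposure, reporter mRNA was quantified by RT-PCR, fluorescent labelling, HpaI digestion and capillary electrophoresis; bidirectional fitting versus DMSO baseline.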

[17] = ATG_GLI_CIS: Attagene CIS-FACTORIAL HepG2 Assay for human Zinc Finger Protein GLI1 (AID 2282945); conditions: HepG2, Attagene cis-factorial reporter mRNA, GLI element; actives raise or lower the signal
Procedure, shortened: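 Bidirectional curve fits relative to DMSO, using reporter mRNA levels from RT-PCR plus capillary electrophoresis. Cells were HepG2 transiently carrying cis-regulated reporter constructs, harvested 24 h after dosing.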

[18] = ATG_GATA_CIS: Attagene CIS-FACTORIAL HepG2 Assay for human GATA Binding Protein (AID 2282944); conditions: HepG2 GATA cis-element reporter, Attagene multiplex mRNA; actives raise or lower the signal
Procedure, shortened: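 Endogenous transcription factor activity was captured through cis-promoter-driven reporters in transfected HepG2 cells. After 24 h exposure, reporter transcripts were quantified by RT-PCR with fluorescent capillary electrophoresis, and responses fitted both directions against DMSO.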

[19] = target: Retinoic acid receptor alpha (Homo sapiens) (UniProt P10276); assay: ATG_DR5_RAR_CIS: Attagene CIS-FACTORIAL HepG2 Assay for human Retinoic Acid Receptor Alpha (RARE), DR5 submotif (AID 2282934); conditions: HepG2 Attagene cis-factorial RARE DR5 reporter, mRNA; actives raise or lower the signal
Retinoic acid receptor alpha (Homo sapiens), sequence (P10276 whole entry, looked up): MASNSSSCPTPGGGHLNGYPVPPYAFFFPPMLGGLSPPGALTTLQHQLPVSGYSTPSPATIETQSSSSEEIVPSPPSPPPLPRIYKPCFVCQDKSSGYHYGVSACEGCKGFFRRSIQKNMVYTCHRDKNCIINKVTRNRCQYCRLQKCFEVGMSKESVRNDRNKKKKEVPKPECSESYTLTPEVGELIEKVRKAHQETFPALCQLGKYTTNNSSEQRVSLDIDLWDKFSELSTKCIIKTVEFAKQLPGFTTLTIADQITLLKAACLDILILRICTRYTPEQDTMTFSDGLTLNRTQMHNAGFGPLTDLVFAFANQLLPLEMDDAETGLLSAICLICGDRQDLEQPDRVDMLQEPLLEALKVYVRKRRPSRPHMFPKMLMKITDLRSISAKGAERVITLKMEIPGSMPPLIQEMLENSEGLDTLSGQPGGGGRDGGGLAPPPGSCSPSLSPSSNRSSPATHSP
Procedure, shortened: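 HepG2, transient cis-reporter transfection, 24 h exposure. mRNA readout: RT-PCR, FAM label, HpaI cut, capillary electrophoresis. DMSO baseline, gain/loss fitting.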

Measured: AC50

c1cc[nH]c1
inactive: [1] | [2] | [3] | [4] | [5] | [6] | [7] | [8] | [9] | [10] | [11] | [12] | [13] | [14] | [15] | [16]

O=C1Cc2ccccc2N1c1c(Cl)cccc1Cl
inactive: [3] | [4] | [5] | [7] | [8] | [9] | [10] | [11] | [13] | [14] | [15] | [17]
active: [2] 66.4 µM | [6] 100 µM | [12] 6.29 µM | [16] 100 µM

NC(C(F)(F)F)C(F)(F)F
inactive: [1] | [2] | [3] | [4] | [5] | [6] | [7] | [8] | [10] | [12] | [13] | [14] | [15] | [17] | [16]

CCCCCCCCCCCC[N+](C)(C)Cc1ccccc1
inactive: [2] | [3] | [4] | [5] | [6] | [7] | [8] | [9] | [10] | [11] | [13] | [14] | [18] | [16]
active: [2] 11.1 µM | [5] 15.7 µM | [8] 12.4 µM | [10] 17.3 µM | [13] 11.1 µM

CC1CCC(CO)CC1 (stereo not given)
active: [12] 20 µM and 27.1 µM
inactive: [1] | [2] | [3] | [4] | [5] | [6] | [19] | [7] | [8] | [9] | [10] | [11] | [13] | [14] | [17]

O=CC(F)(F)C(F)(F)C(F)(F)C(F)F
inactive: [1] | [2] | [3] | [4] | [5] | [6] | [7] | [8] | [9] | [10] | [11] | [12] | [13] | [14] | [15] | [18] | [17] | [16]
